The entries come from a sample that favours hits as a whole.
Pf Dd2 growth: Plasmodium falciparum Dd2 growth inhibition; Potency, µM (highest dose often 28.9 µM), for inactives: top-dose activity, negative = inhibition, usual class: inhibitors; 120,000 tested, 4.3% active; P. falciparum Dd2 growth, SYBR Green, 72 h; active = well fitted inhibition curve with a large enough effect;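 also: plate controls were DMSO vehicle for no effect and reference drug for full effect; nearly all actives have a fitted effect of over 65% in size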
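Infected erythrocytes (Dd2, 0.3% parasitemia, 2.5% hematocrit final) are added to compound in RPMI-1640/Albumax II medium, grown 72 h at 37C in low oxygen, then lysed with saponin/Triton-X containing SYBR Green and read by fluorescence.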
The depositor's hits bear a star; i = inactive; [ ] = dose if it differs, or a comment. Potency is read from the fitted curve at half-maximal effect.

SMILES	Pf Dd2 growth
COc1ccccc1N1CCN([C@H]2[C@@H]3OC[C@@H](O3)[C@@H](NCc3ccc(F)cc3)[C@@H]2O)CC1	7.9µM*
CN(C)c1ccc(CNC(=O)Cn2c(-c3cccs3)cc3cc(Cl)ccc32)cc1	-6%
Cc1noc(C)c1S(=O)(=O)N1CCC(N2CCOC2=O)CC1	22%
CC(C)CNC(=O)C(NC(=O)CC(C)C)C1CCN(C(=O)c2cccc(Br)c2)CC1 (stereo not given)	i
COc1ccc(CC(=O)NCc2ccc3c(c2)CCN3C(=O)c2ccccc2)cc1OC	16%
CC(C)NC(=O)c1cc(-c2cccc(C(F)(F)F)c2)c2nncn2n1	4%
COc1ccc(C)cc1NC(=O)C1CCN(C(=O)N2CC3CC(C2)[C@H]2CCCC(=O)N2C3)CC1 (stereo not given in full)	-21%
COc1cccc(N2CC(C(=O)NCCOc3ccccc3)NC2=O)c1 (stereo not given)	12%
Cc1ccc(C(=O)N2CCC(N3CCCOC3=O)CC2)cc1	24%[44.1 µM]
C=CCNC(=O)[C@@H]1Cc2cn(CC=C)c3cccc(c23)[C@H](CC(C)C)N1	14µM*
O=C(CCn1ccn2nc3c(c2c1=O)CCCC3)Nc1ccc(F)cc1	i
CCc1noc(-c2nc(-c3ccc(F)c(F)c3)no2)n1	-5%
COc1ccc(F)cc1S(=O)(=O)N1CCn2c(nn(C)c2=O)C1	10%
CCN(CC)C(=O)c1sc2c(c1C)c(=O)n(-c1ccc(C)c(C)c1)c(=O)n2Cc1cccc(Cl)c1	-6%
O=[S+]([O-])(Nc1cccnc1)c1ccc2c(c1)OCCN(CCc1ccccc1)C2	i
COc1ccc(C(=O)N2CCC(N3C(=O)C(OC)C34CCOCC4)CC2)cn1 (stereo not given)	7%
COc1ccc(C(=O)N2CCCn3nc(C)c(-c4ccccc4-c4ccccc4)c32)cc1	10µM*
O=C(NCc1ccncc1)c1nc2c(o1)CCN(Cc1ccc3[nH]ccc3c1)CC2	-6%[44.1 µM]
COc1ccc(C)cc1Nc1c2c(nc3ccccc13)CCC2	13µM*
CN1CC(=O)N(C2CCC2)Cc2c1ncnc2N1CCC(O)CC1	-1%[44.1 µM]
Cc1ncsc1CCCNc1nc(-c2ccccn2)nc2c1CCNCC2	i
COc1ccccc1Nc1c2c(nc3ccc(NC(=O)/C=C/c4cccc(OC)c4OC)cc13)CCCC2	1.1µM*
Cc1cccc(-n2cc(CN3CCN(c4cc(N)nc(N)n4)CC3)cn2)c1	-18%
CC(C)N1C(=O)C2(CCCC2)C1C(=O)NCCCN1CCN(c2ccccc2)CC1 (stereo not given)	-12%
Cc1ccc(Cl)cc1N1CCN(C(=O)C2CCN(S(=O)(=O)c3cccc4nonc34)CC2)CC1	6.3µM*
SMILES	Pf Dd2 growth
CCOc1ccc(-c2cc(C(=O)N3CCN(c4cccc(C)c4)C(C)C3)c3ccccc3n2)cc1 (stereo not given)	-29%
C[S+](=O)([O-])CCn1ncc2cc(OCc3cccc(-c4ccoc4)c3)ccc21	-23%[44.1 µM]
OC[C@@H]1CNC[C@H]1C1CCN(Cc2cccc(Cl)c2)CC1	12%
CCNC(=O)N1CCCCCCNC(=O)[C@@H]2CCC[C@@H]21	27%
O=Cc1cccc(-c2cccc(C(F)(F)F)c2)c1	i
Cc1cc(NC(=O)Cc2c[nH]c3ncc(-c4ccccc4C)cc23)n(C)n1	-15%[44.1 µM]
Cc1ccc(Cn2c(C3CCN(C(=O)c4ccc(C#N)cc4)CC3)n[nH]c2=O)cc1	i
CN(C)c1ccc(C(=O)N[C@H]2C[C@@H](c3nc(-c4ccc5c(c4)OCO5)no3)N(C)C2)cc1	i
Cc1cnc(C(=O)N2CCCC(Cc3noc(-c4cnccn4)n3)C2)cn1 (stereo not given)	-14%
CCOC(=O)C1=C(C)N=C2SC=C(CC(=O)N3CCC(C)CC3)N2C1c1cccc(OC)c1 (stereo not given)	-18%
Cc1cn2nc(C(=O)NC3CCCC3)cc2c(N2CCCC2)n1	i
COc1cc(-c2onc(C)c2C(=O)NCCC(c2ccccc2)c2ccccc2)cc(OC)c1OC	11µM*
O=C(c1ccco1)N1CCC(C2CCN(Cc3cccc(F)c3F)CC2)C1 (stereo not given)	-1%
Cc1nn2c(c1-c1ccccc1C(C)C)N(Cc1cccc(C(=O)O)c1)CCC2	4.5µM*
COc1cc2c(cc1Oc1ccccc1)NC(=O)C21CCN(C(=O)c2ccnn2C)CC1	i
CCOc1cc(-c2c(-c3ccccc3)ncn2CCNC(C)=O)ccc1OC	-24%
Cc1ccc2c(C(=O)NCc3ccc(C(F)(F)F)cc3)cc(NC(=O)C(C)C)cc2n1	-26%
COc1ccc(C(=O)NCC2CCOC2)cc1OC1CCN(C(C)C)CC1 (stereo not given)	-15%
COCCN1C(=O)[C@H]2CN(Cc3cccc(Cl)c3)C[C@H]2C1=O	11%
CC(=O)N1CCN(c2cncc(C(=O)N3CCOCC3)n2)CC(O)C1 (stereo not given)	-4%
CCCS(=O)(=O)N1CCCC(C(=O)NCc2ccccc2)CCNC(=O)CC1 (stereo not given)	26%
COC(=O)c1ccccc1NC(=O)N1CCC[C@@H](O)[C@H](NC(=O)c2ccc(OCc3c(C)noc3C)cc2)C1	i
O=C(NCc1ccc(F)cc1)N1CCCC(Cn2c(C3CC3)nc3cccnc32)C1 (stereo not given)	i
COc1ccc(CN2Cc3cc(NC(=O)c4ccc5c(c4)OCO5)ccc3OC(C)C2=O)cc1 (stereo not given)	-7%
CCC(=O)N1CCN(c2nc3c(s2)CC(C(=O)NCc2ccccc2)CC3)CC1 (stereo not given)	7.9µM*
SMILES	Pf Dd2 growth
COC[C@H]1C[C@@H](N(C)C)[C@H](O)[C@@H]1O	4%[76.6 µM]
CCOC(=O)c1ccccc1NC(=O)Cn1c(=O)n(-c2ccc(CC)cc2)c(=O)c2c(C)c(C(=O)N(C)C)sc21	-21%
Cc1cc(C)c(Cn2c(=O)n(Cc3ccccc3)c(=O)c3c(C)c(C)sc32)c(C)c1	65%
CCc1nn(-c2ccc(OC)cc2)c(Oc2ccccc2F)c1CCC(=O)NC(C)C	7.9µM*
Cc1nc(C)c(C(=O)NCC23CCCC=C2N(C)C(=O)CC3)s1 (stereo not given)	17%
COc1ncccc1-c1nccc2c(=O)cc(N(C)C)oc12	-7%[44.1 µM]
CCN1CC2(CCN(C(=O)Cc3c(C)[nH]c4c(F)cccc34)CC2)OC1=O	-9%
O=C(C1CCN(S(=O)(=O)N2CCOCC2)CC1)N1CCc2nc3cc[nH]n3c(=O)c2C1	28%[5.79 µM]
C=CCn1c(-c2cccs2)cn2cc(C(=O)NC(CC)CO)nc2c1=O (stereo not given)	1%
COCCN1C(=O)c2ccccc2C(C(=O)NCCc2ccccc2)C12CCCCC2 (stereo not given)	i
Cc1cn(CCNC(=O)c2cn(C3CCC(N)CC3)nn2)nn1 (stereo not given)	-3%
COc1ccc(NC(=O)Cn2ccn3nc(-c4ccccc4)c(CO)c3c2=O)c(OC)c1	i
Cn1cc(-c2cc3n(n2)CCC(=O)N3CCCC(=O)Nc2ccc(Cl)cc2)c2ccccc21	2%
CS(=O)(=O)NCCC(=O)N1CCC2(CC1)[C@H](O)C[C@@H]2OCCO	-11%
CCn1cc(CN2CCC(N3C(=O)C4(CCCCC4)C3c3ccncc3)CC2)cn1 (stereo not given)	-4%
CC(C)CCNC(=O)C1c2ccccc2C(=O)N(Cc2ccccc2)C12CCCC2 (stereo not given)	-16%
O=C(N[C@@H]1CN(Cc2cc(F)cc(F)c2)C[C@H]1CO)c1ccccc1	10µM*
OC1(CN2CCCN(c3nc4ccccc4s3)CC2)CNCCOC1 (stereo not given)	8.9µM*
